Experimental data taken from PubChem BioAssay AID1159570 (Broad Institute, 2015).
Potency and affinity values are given separately. Activity calls are given as the source filed them. The rule behind the calls is not given here.

experiment: P. falciparum 3D7-ScDHODH growth inhibitors, dose response, SYBR Green, dry powder samples (AID 1159570); details: SYBR Green fluorescence; series mostly up to 19.5 µM

outcome, inactive:
C[C@@H]1CN([C@H](C)CO)C(=O)c2cccc(NC(=O)c3ccc(-c4nccs4)cc3)c2O[C@H]1CN(C)Cc1ccc(C(F)(F)F)cc1
COc1ccc(S(=O)(=O)Nc2ccc3c(c2)CC(=O)N([C@@H](C)CO)C[C@H](C)[C@H](CN(C)S(=O)(=O)c2ccc(OC)cc2)O3)cc1
O=C(NC[C@@H]1CC[C@H]2[C@H](CN2Cc2cc(-c3ccccc3)on2)O1)c1ccc2c(c1)OCO2
Cc1ccccc1-c1ccccc1[C@H]1[C@@H](C#N)N(C(=O)c2ccccc2)[C@@H]1CO
COc1cccc(C#Cc2ccc([C@H]3[C@@H](CO)N(C(=O)c4ccccn4)[C@H]3C#N)cc2)c1
